Source: article PMC7862700, “An all-to-all approach to the identification of sequence-specific readers for epigenetic DNA modifications on cytosine”

Legend:
Experiment in all cases: DAPPL (digital affinity profiling via proximity ligation, sequencing); 10 mM Tris-HCl pH 7.5, 50 mM NaCl, 1 mM DTT, 4% glycerol, room temperature, 30 min; GST-TFs on glutathione beads, 16-mer random dsDNA library, 0.1% formaldehyde crosslink after washing; high values mean tight binding
Settings in all cases: protein: recombinant; tags: N-terminal GST; dsDNA, one strand shown
[1] = target: T1, FLI1 (Homo sapiens, UniProt Q01543 1-452)
T1 sequence: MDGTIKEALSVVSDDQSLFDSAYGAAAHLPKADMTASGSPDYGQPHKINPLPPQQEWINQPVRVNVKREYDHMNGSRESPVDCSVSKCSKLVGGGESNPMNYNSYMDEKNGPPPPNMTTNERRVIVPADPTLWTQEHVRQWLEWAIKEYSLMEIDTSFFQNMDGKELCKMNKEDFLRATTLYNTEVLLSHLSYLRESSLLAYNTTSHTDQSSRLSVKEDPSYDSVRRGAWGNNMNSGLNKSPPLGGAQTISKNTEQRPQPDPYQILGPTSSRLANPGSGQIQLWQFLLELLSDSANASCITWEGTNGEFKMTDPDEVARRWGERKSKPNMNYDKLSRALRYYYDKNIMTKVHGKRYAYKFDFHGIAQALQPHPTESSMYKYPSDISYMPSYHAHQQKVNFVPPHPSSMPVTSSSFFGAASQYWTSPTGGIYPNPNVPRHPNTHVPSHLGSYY
Summary of the method: (§1)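 Sequencing on an Illumina NextSeq500 followed washing, crosslinking with 0.1% formaldehyde, proximity ligation (BsaI/T4 ligase, 1 h, 37 °C) and PCR amplification of pools that had been incubated for 30 min at room temperature with 200 nmole of a random double-stranded 16-mer DNA library in Tris/NaCl/DTT/glycerol buffer. Each pool held DNA-barcoded human transcription factors, expressed in yeast as GST fusions and captured on glutathione beads, plus a tag-only sample. Binding signal is a hexamer's read frequency for a factor divided by its frequency in the tag-only sample.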

[2] = target: T2, ELK1 (Homo sapiens, UniProt P19419 1-428)
T2 sequence: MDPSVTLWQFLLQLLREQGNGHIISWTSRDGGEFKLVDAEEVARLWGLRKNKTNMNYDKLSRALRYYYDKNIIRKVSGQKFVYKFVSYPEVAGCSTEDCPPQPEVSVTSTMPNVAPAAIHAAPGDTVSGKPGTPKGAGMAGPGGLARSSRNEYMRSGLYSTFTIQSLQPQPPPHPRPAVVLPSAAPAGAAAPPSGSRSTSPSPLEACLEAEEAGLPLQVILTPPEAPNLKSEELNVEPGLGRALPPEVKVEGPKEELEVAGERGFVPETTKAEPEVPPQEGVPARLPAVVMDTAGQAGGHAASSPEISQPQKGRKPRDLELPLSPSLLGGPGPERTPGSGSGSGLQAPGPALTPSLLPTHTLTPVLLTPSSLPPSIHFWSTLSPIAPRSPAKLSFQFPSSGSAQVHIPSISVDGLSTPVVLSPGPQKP
Summary of the method: as §1

[3] = target: T3, ERG (Homo sapiens, UniProt P11308 1-479)
T3 sequence: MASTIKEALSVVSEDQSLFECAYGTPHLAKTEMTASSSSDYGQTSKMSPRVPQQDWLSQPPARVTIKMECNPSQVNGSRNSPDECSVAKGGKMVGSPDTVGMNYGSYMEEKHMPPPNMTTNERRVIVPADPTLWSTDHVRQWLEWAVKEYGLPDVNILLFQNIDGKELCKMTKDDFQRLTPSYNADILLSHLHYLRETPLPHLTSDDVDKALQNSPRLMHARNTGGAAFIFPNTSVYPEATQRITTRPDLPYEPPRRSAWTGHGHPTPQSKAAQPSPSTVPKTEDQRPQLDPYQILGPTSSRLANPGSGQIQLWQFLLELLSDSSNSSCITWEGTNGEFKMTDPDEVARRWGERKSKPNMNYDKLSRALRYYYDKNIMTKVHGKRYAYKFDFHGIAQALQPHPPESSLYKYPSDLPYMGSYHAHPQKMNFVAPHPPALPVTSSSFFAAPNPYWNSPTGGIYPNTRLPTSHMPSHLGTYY
Summary of the method: as §1

[4] = target: ELF1 (Homo sapiens, UniProt P32519 1-619)
Chain of ELF1 (P32519 whole entry): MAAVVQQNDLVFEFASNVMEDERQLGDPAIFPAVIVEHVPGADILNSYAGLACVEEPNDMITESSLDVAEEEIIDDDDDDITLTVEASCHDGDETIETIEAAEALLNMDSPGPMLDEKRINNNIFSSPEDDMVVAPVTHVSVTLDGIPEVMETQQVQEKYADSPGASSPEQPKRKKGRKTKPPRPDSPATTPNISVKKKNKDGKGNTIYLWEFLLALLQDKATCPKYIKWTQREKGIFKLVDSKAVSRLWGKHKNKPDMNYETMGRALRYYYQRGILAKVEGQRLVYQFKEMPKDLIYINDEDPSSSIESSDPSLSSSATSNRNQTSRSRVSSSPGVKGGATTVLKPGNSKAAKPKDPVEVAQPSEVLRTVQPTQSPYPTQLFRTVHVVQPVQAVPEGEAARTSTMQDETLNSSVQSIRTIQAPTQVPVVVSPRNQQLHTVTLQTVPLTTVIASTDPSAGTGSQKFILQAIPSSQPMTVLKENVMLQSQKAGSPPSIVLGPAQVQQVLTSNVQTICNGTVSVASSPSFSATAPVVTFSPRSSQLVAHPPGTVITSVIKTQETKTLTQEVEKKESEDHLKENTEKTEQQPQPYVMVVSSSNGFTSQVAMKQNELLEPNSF
Summary of the method: as §1

[5] = target: T4, EHF (Homo sapiens, UniProt Q9NZC4 1-300)
T4 sequence: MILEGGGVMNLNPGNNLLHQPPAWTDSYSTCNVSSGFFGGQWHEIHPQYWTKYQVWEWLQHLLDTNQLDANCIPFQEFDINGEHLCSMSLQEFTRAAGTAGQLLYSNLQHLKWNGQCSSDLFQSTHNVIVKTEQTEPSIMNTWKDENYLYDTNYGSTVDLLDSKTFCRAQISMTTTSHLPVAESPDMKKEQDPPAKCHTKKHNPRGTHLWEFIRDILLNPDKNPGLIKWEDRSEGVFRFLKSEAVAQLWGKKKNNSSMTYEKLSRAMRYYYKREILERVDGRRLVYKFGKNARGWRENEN
Summary of the method: as §1

[6] = target: SPI1 (Homo sapiens, UniProt P17947 1-270)
Summary of the method: as §1

[7] = target: SPIB (Homo sapiens, UniProt Q01892 1-262)
Chain of SPIB (Q01892 whole entry): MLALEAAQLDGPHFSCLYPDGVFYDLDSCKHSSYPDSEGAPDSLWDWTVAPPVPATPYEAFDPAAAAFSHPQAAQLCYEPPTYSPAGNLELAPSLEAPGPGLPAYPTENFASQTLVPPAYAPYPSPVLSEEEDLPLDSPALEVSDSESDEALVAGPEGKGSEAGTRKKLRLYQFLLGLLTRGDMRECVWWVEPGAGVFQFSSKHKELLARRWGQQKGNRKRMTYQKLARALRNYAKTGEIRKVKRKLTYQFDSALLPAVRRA
Summary of the method: as §1

[8] = target: T5, ELK3 (Homo sapiens, UniProt P41970 1-407)
T5 sequence: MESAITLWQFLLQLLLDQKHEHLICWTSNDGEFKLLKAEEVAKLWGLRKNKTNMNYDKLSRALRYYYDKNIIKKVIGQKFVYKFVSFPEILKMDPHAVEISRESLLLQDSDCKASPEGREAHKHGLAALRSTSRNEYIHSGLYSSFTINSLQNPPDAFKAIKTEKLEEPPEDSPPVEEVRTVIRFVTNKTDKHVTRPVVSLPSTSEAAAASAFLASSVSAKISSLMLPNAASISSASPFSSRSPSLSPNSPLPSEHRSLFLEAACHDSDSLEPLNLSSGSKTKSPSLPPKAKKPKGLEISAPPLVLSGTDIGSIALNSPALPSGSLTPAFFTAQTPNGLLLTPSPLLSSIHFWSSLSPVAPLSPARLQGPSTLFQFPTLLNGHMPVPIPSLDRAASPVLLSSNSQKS
Summary of the method: as §1

[9] = target: T6, FEV (Homo sapiens, UniProt Q99581 1-238)
T6 sequence: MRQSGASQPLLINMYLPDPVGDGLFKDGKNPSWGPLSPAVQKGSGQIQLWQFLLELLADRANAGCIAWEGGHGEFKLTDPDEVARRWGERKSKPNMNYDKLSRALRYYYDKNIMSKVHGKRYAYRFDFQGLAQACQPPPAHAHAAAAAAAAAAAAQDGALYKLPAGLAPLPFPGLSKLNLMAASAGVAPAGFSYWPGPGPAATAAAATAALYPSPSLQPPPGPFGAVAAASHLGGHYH
Summary of the method: as §1

[10] = target: T7, SPIC (Homo sapiens, UniProt Q8N5J4 1-248)
T7 sequence: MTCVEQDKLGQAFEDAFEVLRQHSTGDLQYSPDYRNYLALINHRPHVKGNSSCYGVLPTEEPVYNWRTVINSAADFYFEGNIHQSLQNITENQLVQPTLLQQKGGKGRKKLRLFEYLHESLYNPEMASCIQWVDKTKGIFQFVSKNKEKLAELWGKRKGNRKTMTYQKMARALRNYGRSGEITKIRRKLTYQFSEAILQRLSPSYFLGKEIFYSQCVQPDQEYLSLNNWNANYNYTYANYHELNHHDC
Summary of the method: as §1

[11] = target: ELF4 (Homo sapiens, UniProt Q99607 1-663)
Chain of ELF4 (Q99607 whole entry): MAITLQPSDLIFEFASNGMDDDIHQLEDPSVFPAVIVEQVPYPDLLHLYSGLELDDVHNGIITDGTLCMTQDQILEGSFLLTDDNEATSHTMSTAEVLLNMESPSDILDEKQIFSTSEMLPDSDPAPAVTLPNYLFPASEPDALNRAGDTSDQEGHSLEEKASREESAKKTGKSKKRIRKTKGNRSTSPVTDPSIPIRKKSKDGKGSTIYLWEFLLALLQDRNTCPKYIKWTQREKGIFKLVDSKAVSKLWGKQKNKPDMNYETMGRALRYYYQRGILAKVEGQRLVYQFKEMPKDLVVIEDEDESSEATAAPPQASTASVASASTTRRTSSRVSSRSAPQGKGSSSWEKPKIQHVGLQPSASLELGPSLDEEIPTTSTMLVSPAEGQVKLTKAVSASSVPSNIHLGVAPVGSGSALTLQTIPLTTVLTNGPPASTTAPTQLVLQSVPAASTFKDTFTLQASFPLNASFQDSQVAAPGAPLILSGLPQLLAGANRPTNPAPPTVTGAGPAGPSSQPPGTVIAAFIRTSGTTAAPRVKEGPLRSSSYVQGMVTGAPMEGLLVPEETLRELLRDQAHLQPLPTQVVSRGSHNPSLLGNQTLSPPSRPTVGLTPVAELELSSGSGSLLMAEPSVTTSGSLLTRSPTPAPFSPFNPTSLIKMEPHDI
Summary of the method: as §1

Q: Which binding signal [1] does the source give for GCCGCT here?
A: Its binding signal is 1.09 fold enrichment (6-mer frequency, TF over GST control).

Q: What about the binding signal [2] of the same sequence?
A: Its binding signal is 1.08 fold enrichment (6-mer frequency, TF over GST control).

Q: And the binding signal [3]?
A: The binding signal was 1.07 fold enrichment (6-mer frequency, TF over GST control).

Q: What about the binding signal [4] of the same sequence?
A: The binding signal was 1.12 fold enrichment (6-mer frequency, TF over GST control).

Q: And the binding signal [5]?
A: Its binding signal is 1.04 fold enrichment (6-mer frequency, TF over GST control).

Q: What about the binding signal [6] of the same sequence?
A: Its binding signal is 1.12 fold enrichment (6-mer frequency, TF over GST control).

Q: And the binding signal [7]?
A: Its binding signal is 1.1 fold enrichment (6-mer frequency, TF over GST control).

Q: What about the binding signal [8] of the same sequence?
A: The binding signal was 1.06 fold enrichment (6-mer frequency, TF over GST control).

Q: And the binding signal [9]?
A: The binding signal was 1.05 fold enrichment (6-mer frequency, TF over GST control).

Q: And the binding signal [10]?
A: The binding signal was 1.19 fold enrichment (6-mer frequency, TF over GST control).

Q: What about the binding signal [11] of the same sequence?
A: Its binding signal is 1.14 fold enrichment (6-mer frequency, TF over GST control).
